In PubChem BioAssay (NCATS):
Records with an inconclusive call do not appear. Values without a mark were called inactive. Calls of active or inactive are those of the source. Calls follow the shape of the dose curve; as a rule, active = well fitted inhibition curve with a large enough effect; inconclusive = small, poorly fitted or top-dose-only effect; inactive = flat fitted curve, though single readings scatter.

assay: qHTS for Inhibitors of Plasmodium falciparum (7G8) proliferation (AID 504316);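 also: 0% = DMSO vehicle and -100% = 0.29 µM artemisinin full kill; nearly all actives have a fitted effect of over 65% in size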; details: P. falciparum 7G8 in erythrocytes, SYBR Green DNA, 72 h; series mostly up to 6.7 µM; activity change, negative = inhibition: at the top concentration
Excerpt: Plasmodium falciparum is a virulent malarial parasite that kills 1-2 million people worldwide each year. Malaria not only inflicts tremendous suffering and morbidity on the human population, but has dramatically influenced the course of civilization with profound sociological and economic implications (Shah, S. 2010). Transmitted by mosquitoes, the sporozoite form of the parasite enters the blood stream to infect hepatocytes, where they become merozoites that infect red blood cells (erythrocytes). Within erythrocytes, merozoites begin a […] cycle of growth and division, after which the parasite is released to infect new red blood cells. Gametocytes, which form within erythrocytes as well, circulate in the bloodstream and are ingested by the mosquito, thereby completing the life cycle (see CDC website). To profile malarial lines for differential chemical responses and to identify inhibitors of malarial growth, an assay that measures P. falciparum growth and replication within erythrocytes was employed. This assay uses a DNA binding fluorescent dye (SYBR Green) to detect parasite DNA following cell lysis. Because mature erythrocytes lack DNA, only Plasmodium-derived DNA is detected. The P. falciparum line cp250, derived from a malarial isolate from Cambodia, (Mu, J., et al. 2010) was added to the panel of lines, Dd2, HB3, 7G8 and GB4 in this study. Laboratory of Assay Development and Screening Technology [ADST] and NIH Chemical Genomics Center [NCGC] Boston University, Chemistry Department, Center for Chemical Methodology and Library Development [CMLD-BU] NIH National Institute of Allergy and Infectious Diseases [NIAID]
ADST Assay Protocol Summary: The 1536-well SYBR Green viability assay was based on the method of Bennett et al (2004) and described previously in 1536-well format (Yuan J., et al. 2009). For screening 3 ul culture medium was dispensed into 1536 well black clear bottom plates (Aurora Biotechnologies) using a Multidrop Combi (Thermo Fisher Scientific Inc.), 23 nL compounds in DMSO were added by a pin transfer (Cleveland, P.H. and Koutz, P.J, 2005) using a pin tool-based delivery system (Kalypsys), and 5 ul of erythrocytes infected with P. falciparum one of five lines (cp250, Dd2, HB3, 7G8 or GB4, 0.3% parasitemia, 2.5% hematocrit final concentration) were added. The plates were incubated at 37C in a humidified incubator in 5% CO2 for 72 h, and 2 ul lysis buffer (20 mM Tris HCl, 10 mM EDTA, 0.16% saponin, 1.6% triton X, 10X SYBR Green I (supplied as 10,000X final concentration by Invitrogen) was added to each well. The plates were mixed for 25 sec with gentle shaking and incubated overnight at room temperature in the dark. The following morning, fluorescence intensity at 485(14) nm excitation and 535(25) nm emission wavelengths was measured on an EnVision (Perkin Elmer) plate reader. Plate reads were normalized relative to the control inhibitor (0.29 uM artemisinin) and vehicle (DMSO) wells present on each plate and then corrected by an algorithm using vehicle-only control plates at the beginning and end of the compound plate stack. References Shah, S. (2010). The Fever: how malaria has ruled humankind for 500,000 years. New York, Sarah Crichton Books. CDC web site, http://www.cdc.gov/malaria/about/biology/index.html Mu, J., Myers, R.A., Jiang, H., Liu, S., Ricklefs, S., Waisberg, M., Chotivanich, K., Wilairatana, P., Krudsood, S., White, N.J., et Plasmodium falciparum genome-wide scans for positive selection, recombination hot spots and resistance to antimalarial drugs Nature Genetics 2010, 42, pp 268-271 Bennett TN, Paguio, M., Gligorijevic, B., Seudieu, C., Kosar, A. D., Davidson, E., and Roepe, P. D. Novel, rapid, and inexpensive cell-based quantification of antimalarial drug efficacy Antimicrobial Agents Chemother. 2004, 48(5): pp 1807-10 Yuan J, Johnson RL, Huang RL, Wichterman J, Jiang HY, Hayton K, Fidock DA, Wellems TE, Inglese J, Austin CP, Su XZ. […]

Compound | activity change, negative = inhibition [%] | Potency
CC#CCN1c2ccccc2[C@]23C[C@@H](C(=O)OC)N(S(=O)(=O)c4cccs4)C2=NC(C(=O)OC)=C(C(=O)OC)[C@H]13 | 0.919 | 
COC(=O)[C@@H]1[C@@H](C)N(Cc2ccccc2)C(=O)N[C@H]1c1ccccc1 | -11.2 | 
Cc1ccc(S(=O)(=O)N[C@@H]2COC(=O)[C@@H](C)COC(=O)CC=C[C@H]2C)cc1 | 6.45 | 
COc1ccc(N2C=C3C(=O)C(C)(OC(=O)CCc4ccccc4)C(=O)C=C3C=C2c2ccc(C#N)cc2)cc1 (stereo not given) | 1.21 | 
COC(=O)CCC(=O)OC1(C)C(=O)C2=CN(Cc3ccccc3)C(c3ccc(OC)cc3)=CC2=C(Br)C1=O (stereo not given) | -8.91 | 
COC(=O)CCCC1=CC2=C(c3ccccc3)C(=O)C(C)(OC(=O)C3CCCC3)C(=O)C2=CN1C(CO)CO (stereo not given) |  | inactive
CCCCC1=CC2=CC(=O)C(C)(OC(=O)CC)C(=O)C2=CN1Cc1ccc(OC)cc1 (stereo not given) | 0.607 | 
COC(=O)C1=C(C(=O)OC)[C@@H]2N(Cc3ccccc3)c3ccccc3[C@@]23C[C@@H](C(=O)OC)N(C(C)=O)C3=N1 | -0.773 | 
Cc1ccccc1Nc1oc(-c2ccccc2)nc1-c1ccc(C(F)(F)F)cc1 | 10.8 | 
COC(=O)CCC(=O)OC1(C)C(=O)C=C2C=C(C3CC3)N(CCCCO)C=C2C1=O (stereo not given) | 2.75 | 
Fc1ccccc1-c1nc(-c2ccccc2)oc1NC1CCCCC1 | -5.6 | 
CCN(CC)CCCN1C=C2C(=O)C(C)(OC(=O)CCC(=O)OC)C(=O)C=C2C=C1C1CC1 (stereo not given) | -2.33 | 
COC(=O)C1=C(C(=O)OC)[C@@H]2N(C)c3ccccc3[C@@]23C[C@@H](CO)N(C(=O)c2ccco2)C3=N1 | 0.608 | 
COC(=O)CCCC1=CC2=C(c3ccccc3)C(=O)C(C)(OC(=O)C3CCCC3)C(=O)C2=CN1CC1CC1 (stereo not given) | -1.93 | 
COCCN1C(=O)N[C@@H](c2cccc(C(F)(F)F)c2)[C@@H](C(=O)OC)[C@H]1C |  | inactive
CC(C)CON=C1C[C@@H](O)[C@@H](O)[C@@H]2[C@H]3C(=O)N(c4cccc(Oc5ccccc5)c4)C(=O)[C@@H]3CC[C@H]12 | 10.8 | 
CCOC(=O)CN1C(=O)N[C@@H](c2ccco2)C(C(=O)OC)=C1C | -0.545 | 
C[C@H]1Cc2c(COc3ccccc3)nc3c(c2CO1)CN(C(=O)NCCc1c[nH]c2ccccc12)CC3 | -1.72 | 
COC(=O)C1=C(C(=O)OC)[C@@H]2N(C)c3ccccc3[C@@]23C[C@@H](C(=O)OC)N(C(=O)C2CCC2)C3=N1 | -1.07 | 
COCCN1C(=O)N[C@@H](c2ccccc2)[C@@H](C(=O)OC)[C@H]1C | -1.97 | 

Compound | activity change, negative = inhibition [%] | Potency
COC(=O)C1=C(C(=O)OC)[C@@H]2N(C)c3ccccc3[C@@]23C[C@@H](C(=O)OC)N(C(=O)CC(C)C)C3=N1 | 0.0838 | 
COC(=O)CCC(=O)OC1(C)C(=O)C2=CN(CCc3ccccn3)C(c3ccc(OC)cc3)=CC2=C(Br)C1=O (stereo not given) | -9.48 | 
COC(=O)C1=C(C(=O)OC)[C@@H]2N(Cc3ccccc3)c3ccccc3[C@@]23C[C@@H](C(=O)OC)N(C(=O)NCCBr)C3=N1 | -1 | 
CCOC(=O)CN1C(=O)N[C@@H](CCc2ccccc2)C(C(C)=O)=C1C | 3.89 | 
CCCCc1nc2c(c3c1C[C@H](C)OC3)CN(S(=O)(=O)c1ccc(C#N)cc1)CC2 | -1.35 | 
C=CCN1C=C2C(=O)C(C)(OC(=O)CCC(=O)OC)C(=O)C=C2C=C1C1CC1 (stereo not given) | -16.1 | 
COCCN1C(=O)N[C@@H](c2cccc(F)c2)C(C(C)=O)=C1C | 2.85 | 
COCCN1C(=O)N(C)[C@@H](c2ccccc2)C(C(C)=O)=C1C | -13.1 | 
COC(=O)CC1c2ccccc2C=C(C)N1C(=O)OC (stereo not given) |  | inactive
CCOC(=O)CNC(=O)O[C@@H]1C(=O)c2cc(OC)ccc2O[C@H]1c1ccc(OC)c(Br)c1 | -14.1 | 
COC/C=C/C1=CC2=CC(=O)C(C)(OC(=O)c3cnc4ccccc4n3)C(=O)C2=CN1CCN1CCOCC1 (stereo not given) | -4.71 | 
CC1(OC(=O)CCc2ccccc2)C(=O)C=C2C=C(c3ccc(C#N)cc3)N(C3CC3)C=C2C1=O (stereo not given) | -16 | 
COC(=O)C1=C(C)N(Cc2ccccc2)C(=O)NC1c1ccco1 (stereo not given) | -2.04 | 
COC(=O)C1=C(C(=O)OC)[C@@H]2Nc3ccccc3[C@@]23C[C@@H](C(=O)OC)N(C(C)=O)C3=N1 | -1.04 | 
COc1ccc(NC(=O)N2CCc3nc(COc4ccccc4)c4c(c3C2)CO[C@@H](C)C4)cc1 |  | inactive
COC(=O)[C@@H]1[C@H](CCc2ccccc2)NC(=O)N(Cc2ccccc2)[C@@H]1C | -11.9 | 
COc1ccc(C2=CC3=C(Br)C(=O)C(C)(OC(=O)c4cnc5ccccc5n4)C(=O)C3=CO2)cc1 (stereo not given) | 12 | 
CCCCC1=CC2=CC(=O)C(C)(OC(=O)CC)C(=O)C2=CN1C(CO)CO (stereo not given) | -1.68 | 
C[C@H]1Cc2c(COc3ccccc3)nc3c(c2CO1)CN(C(=O)Nc1cccc(C#N)c1)CC3 |  | inactive
COC(=O)C1=C(C(=O)OC)[C@@H]2N(C)c3ccccc3[C@@]23C[C@@H](CO)N=C3N1 | -0.363 | 
